Assay results reported in ChEMBL document CHEMBL3433997, “St. Jude Leishmania screening dataset” (2016).

Experiments:
Format in all cases: functional
[1] = molecular target: Solute carrier family 2, facilitated glucose transporter member 1 (Homo sapiens) (UniProt P11166); test: ST_JUDE_LEISH: Cytotoxicity at 2uM final concentration against transgenic Leishmania Mexicana promastigotes LmGLUT1 that are glucose transport deficient and complemented with the human glucose transporter GLUT1. Activity is measured by DNA content using SYBR green in vitro
[2] = molecular target: Hexose transporter 1 (Plasmodium falciparum) (UniProt O97467); test: ST_JUDE_LEISH: Cytotoxicity at 2uM final concentration against transgenic Leishmania Mexicana promastigotes LmPfHT that are glucose transport deficient and complemented with the Plasmodium falciparum hexose transporter. Activity is measured by DNA content using SYBR green in vitro
[3] = molecular target: Glucose transporter (Leishmania mexicana) (UniProt O61059); test: ST_JUDE_LEISH: Cytotoxicity at 2uM final concentration against transgenic Leishmania Mexicana promastigotes LmGT2 that are glucose transport deficient and complemented with the L. Mexicana glucose transporter 2. Activity is measured by DNA content using SYBR green in vitro

Solute carrier family 2, facilitated glucose transporter member 1 (Homo sapiens), sequence (P11166 whole entry): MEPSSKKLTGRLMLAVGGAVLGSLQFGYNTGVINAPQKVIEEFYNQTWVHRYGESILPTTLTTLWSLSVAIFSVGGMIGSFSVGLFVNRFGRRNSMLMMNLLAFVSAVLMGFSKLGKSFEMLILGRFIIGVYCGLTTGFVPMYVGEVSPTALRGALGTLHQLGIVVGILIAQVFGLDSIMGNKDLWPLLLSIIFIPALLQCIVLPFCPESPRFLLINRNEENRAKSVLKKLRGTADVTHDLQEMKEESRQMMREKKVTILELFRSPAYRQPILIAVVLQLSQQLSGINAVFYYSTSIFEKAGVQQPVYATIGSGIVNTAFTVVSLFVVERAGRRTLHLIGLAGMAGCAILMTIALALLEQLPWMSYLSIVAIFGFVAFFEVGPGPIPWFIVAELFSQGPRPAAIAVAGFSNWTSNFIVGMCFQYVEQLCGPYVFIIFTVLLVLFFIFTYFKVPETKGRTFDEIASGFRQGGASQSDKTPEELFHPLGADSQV

For `Oc1ccc(-c2cc(-c3ccc(O)cc3)nc(-c3ccccc3)n2)cc1`, the inhibition [1] was 2.51%, the inhibition [2] was 1.53% and the inhibition [3] was 0.82%.

`O=C(NCCCCCN1CCC(c2c[nH]c3ccccc23)CC1)Nc1cccc(C(F)(F)F)c1` showed an inhibition [1] of -1.78%, an inhibition [2] of -2.05% and an inhibition [3] of -2.66%.

Molecule `CCOc1ccc(NC(=O)c2cn3nc(-c4ccc(OCC)cc4)cc3nc2C2CCNCC2)cc1` has an inhibition [1] of 1.5%, an inhibition [2] of 2.58% and an inhibition [3] of 3.37%.

For `N=C(N)Nc1nccc(NCc2ccccc2)n1`, the inhibition [1] was -2.64%, the inhibition [2] was -0.68% and the inhibition [3] was -0.48%.

For `COc1ccc(-c2ccc(NC(=O)c3ccc(Cl)cc3)cc2)cc1CN1CCN(C)CC1`, the inhibition [1] was -0.67%, the inhibition [2] was -2.59% and the inhibition [3] was -0.55%.

For `Cc1nc(-c2cccc(Nc3nccc(NCC(O)c4ccccc4C)n3)c2)cs1` (stereo not given), the inhibition [1] was 2.79%, the inhibition [2] was 3.57% and the inhibition [3] was 3.17%.

For `CC1CCCN(Cc2cc(Cl)cc(Cl)c2O)C1` (stereo not given), the inhibition [1] was -1.08%, the inhibition [2] was -0.95% and the inhibition [3] was -1.76%.

In the case of `N=c1n(Cc2ccc(Cl)cc2)c2ccccc2n1CC(O)c1ccc(Cl)c(Cl)c1` (stereo not given), the inhibition [1] is reported as 0.04%, the inhibition [2] is reported as 1.87% and the inhibition [3] is reported as -1.55%.

Work on `COc1ccc(C(=O)O)cc1OCc1ccccc1` yielded an inhibition [1] of 0.41%, an inhibition [2] of -0.29% and an inhibition [3] of 0.75%.

For `Cc1nc(N)nc(N)c1OCc1ccc(Cl)c(Cl)c1`, the inhibition [1] was 0.66%, the inhibition [2] was 1.73% and the inhibition [3] was 2.48%.

`C#CCCC(=O)Nc1cccc(-c2cccc(-c3nc4cc(C(F)(F)F)ccc4[nH]3)c2)c1` gave an inhibition [1] of -2.22%, an inhibition [2] of 1.99% and an inhibition [3] of 1.42%.

`CC(C)N1CCN(C(=O)c2ccc(CNCCCN3CCN(c4ccccc4C(F)(F)F)CC3)s2)CC1` showed an inhibition [1] of -4.83%, an inhibition [2] of 0.84% and an inhibition [3] of 4.26%.

For `CS(=O)(=O)CCNCc1cccc(-c2ccc3c(Nc4cc(O)c(Cl)cc4F)ccnc3c2)c1`, the inhibition [1] was 6.47%, the inhibition [2] was 4.71% and the inhibition [3] was 2.65%.

Work on `Cc1nc2nc(N)nc(N)c2c(C)c1Cc1ccc(O)cc1` yielded an inhibition [1] of -0.09%, an inhibition [2] of -2.78% and an inhibition [3] of 4.5%.

`Cc1cc(NC(=O)c2cccs2)ccc1OC1CCN(Cc2ccccc2)C1` (stereo not given) showed an inhibition [1] of 0.25%, an inhibition [2] of -0.44% and an inhibition [3] of 1.56%.

`NC1CCN(Cc2ccc(-c3ccc(-c4nc5cc(F)ccc5[nH]4)s3)cc2)C1` (stereo not given) was tested, and the inhibition [1] was 0.37%, the inhibition [2] was 4.62% and the inhibition [3] was 5.81%.

With `N=C(N)Nc1nc(-c2cccc(NC(=O)Cc3ccccc3)c2)cs1` the inhibition [1] was 2.29%, the inhibition [2] was 4.02% and the inhibition [3] was 3.44%.

`O=C1CCCN1CCCNCc1cccc(-c2cccc(-c3nc4cc(F)ccc4[nH]3)c2)c1` gave an inhibition [1] of 0.85%, an inhibition [2] of 1.31% and an inhibition [3] of 0.04%.

Work on `CCOC(=O)c1cc(Cl)cc(Cl)c1OCCCON1C(=N)N=C(N)NC1(C)C` yielded an inhibition [1] of 0.88%, an inhibition [2] of 0.77% and an inhibition [3] of 1.35%.

In the case of `O=C(C=Cc1ccc(Cl)c(Cl)c1)NCCCCCN1CCCC(CCCNC(=O)c2ccc3c(c2)OCO3)C1` (stereo not given), the inhibition [1] is reported as 2.29%, the inhibition [2] is reported as 0.94% and the inhibition [3] is reported as -0.94%.

`CS(=O)(=O)NCCCNCc1cccc(-c2cccc(-c3nc4cc(F)ccc4[nH]3)c2)c1` was tested, and the inhibition [1] was 1.53%, the inhibition [2] was 1.37% and the inhibition [3] was -0.27%.

`COc1ccc(CN2CCC(C(=O)Nc3cccc(-c4cccc(Cl)c4)c3)CC2)cc1O` gave an inhibition [1] of 5.45%, an inhibition [2] of 7.5% and an inhibition [3] of 6.49%.

Work on `CC1(C)CCC(C)(C)c2c1ccc(C1CCN(CCCCNC(=O)c3ccc(-c4ccc(Cl)cc4)cc3)CC1)c2O` yielded an inhibition [1] of 2.14%, an inhibition [2] of 1.66% and an inhibition [3] of 0.11%.

With `O=C(Nc1ccc(Cl)cc1)N[C@H]1CCN(Cc2ccc(OCCCN3CCCCC3)cc2)C1` the inhibition [1] was -0.92%, the inhibition [2] was 1.45% and the inhibition [3] was 0.1%.

`Cc1cc(F)ccc1Nc1nc(N(C)c2ccccc2)c2cccc(OCCO)c2n1` gave an inhibition [1] of 13.7%, an inhibition [2] of 11.2% and an inhibition [3] of 4.48%.

`N#Cc1cccc(Nc2nccc(NCC(O)c3ccccc3C(F)(F)F)n2)c1` (stereo not given) showed an inhibition [1] of 9.64%, an inhibition [2] of 7.25% and an inhibition [3] of 3.83%.

With `Cc1cccc(Cl)c1S(=O)(=O)N1CCCCC(c2ccc(C(F)(F)F)cc2)=N1` the inhibition [1] was 4.54%, the inhibition [2] was 4.52% and the inhibition [3] was 3.77%.

`Cc1[nH]c(C)c(-c2ccc(Oc3ccc(O)cc3)cc2)c(=O)c1Cl` was tested, and the inhibition [1] was 3.19%, the inhibition [2] was 1.48% and the inhibition [3] was -5.02%.

For `Oc1ccc(CCCNc2nc(NCc3cccc4ccccc34)nc(N3CCCNCC3)n2)cc1`, the inhibition [1] was -0.67%, the inhibition [2] was -0.2% and the inhibition [3] was 1.52%.

Work on `Oc1ccc(CCNc2nc(NCc3ccccc3-c3cccc(Cl)c3)nc(N3CCNCC3)n2)cc1` yielded an inhibition [1] of -2.47%, an inhibition [2] of -1.9% and an inhibition [3] of -2.27%.

Work on `Cc1[nH]c(C)c([N+](=O)[O-])c(=O)c1-c1ccc(Oc2ccc(OC(F)(F)F)cc2)cc1` yielded an inhibition [1] of 0.69%, an inhibition [2] of 1.27% and an inhibition [3] of 1.41%.

Molecule `Oc1cccc(Nc2nc(NCC3CCCO3)c3ccccc3n2)c1` (stereo not given) has an inhibition [1] of 27%, an inhibition [2] of 24.8% and an inhibition [3] of 9.1%.

Work on `O=C(Cc1ccccc1)NC(Nc1ccc([N+](=O)[O-])cc1)C(Cl)(Cl)Cl` (stereo not given) yielded an inhibition [1] of -0.19%, an inhibition [2] of 1.43% and an inhibition [3] of 0.18%.

`CN1CCN(c2ccc(Nc3ncc(C#N)c(Nc4ccccc4C(N)=O)n3)cc2)CC1` showed an inhibition [1] of 75.6%, an inhibition [2] of 81.4% and an inhibition [3] of 55.1%.

Molecule `COc1cccc(NC(=O)Nc2cc(-c3ccc4[nH]ncc4c3)cc3c2CNC3=O)c1` has an inhibition [1] of 2.19%, an inhibition [2] of 2.02% and an inhibition [3] of 1.68%.
